Assay results from ChEMBL document CHEMBL2218924, “A broad activity screen in support of a chemogenomic map for kinase signalling research and drug discovery” (Biochem J, 2013).

Legend:
[1] = molecular target: T1, Tyrosine-protein kinase ITK/TSK (Homo sapiens) (UniProt Q08881); conditions: at 10 µM
T1 sequence (whole entry): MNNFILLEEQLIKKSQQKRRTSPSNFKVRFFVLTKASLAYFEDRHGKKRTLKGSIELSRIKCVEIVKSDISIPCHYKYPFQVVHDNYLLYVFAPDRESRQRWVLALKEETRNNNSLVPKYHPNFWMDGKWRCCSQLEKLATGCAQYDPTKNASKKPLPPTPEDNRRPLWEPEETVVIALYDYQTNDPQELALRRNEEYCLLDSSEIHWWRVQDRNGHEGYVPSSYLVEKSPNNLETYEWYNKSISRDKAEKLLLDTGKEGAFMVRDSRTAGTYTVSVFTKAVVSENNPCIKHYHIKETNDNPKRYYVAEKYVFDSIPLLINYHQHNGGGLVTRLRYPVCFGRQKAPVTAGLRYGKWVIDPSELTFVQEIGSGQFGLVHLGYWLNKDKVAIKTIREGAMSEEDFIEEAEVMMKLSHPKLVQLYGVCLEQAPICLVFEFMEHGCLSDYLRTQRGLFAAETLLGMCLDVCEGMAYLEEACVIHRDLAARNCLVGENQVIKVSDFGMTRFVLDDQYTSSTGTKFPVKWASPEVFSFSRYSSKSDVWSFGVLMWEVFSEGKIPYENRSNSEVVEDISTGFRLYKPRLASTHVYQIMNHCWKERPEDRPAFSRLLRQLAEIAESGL

[2] = molecular target: Tyrosine-protein kinase JAK2 (Homo sapiens) (UniProt O60674); conditions: at 1 µM
[3] = molecular target: Tyrosine-protein kinase JAK2 (Homo sapiens) (UniProt O60674); conditions: at 10 µM
[4] = molecular target: T2, Tyrosine-protein kinase JAK3 (Homo sapiens) (UniProt P52333); conditions: at 1 µM
T2 sequence (whole entry): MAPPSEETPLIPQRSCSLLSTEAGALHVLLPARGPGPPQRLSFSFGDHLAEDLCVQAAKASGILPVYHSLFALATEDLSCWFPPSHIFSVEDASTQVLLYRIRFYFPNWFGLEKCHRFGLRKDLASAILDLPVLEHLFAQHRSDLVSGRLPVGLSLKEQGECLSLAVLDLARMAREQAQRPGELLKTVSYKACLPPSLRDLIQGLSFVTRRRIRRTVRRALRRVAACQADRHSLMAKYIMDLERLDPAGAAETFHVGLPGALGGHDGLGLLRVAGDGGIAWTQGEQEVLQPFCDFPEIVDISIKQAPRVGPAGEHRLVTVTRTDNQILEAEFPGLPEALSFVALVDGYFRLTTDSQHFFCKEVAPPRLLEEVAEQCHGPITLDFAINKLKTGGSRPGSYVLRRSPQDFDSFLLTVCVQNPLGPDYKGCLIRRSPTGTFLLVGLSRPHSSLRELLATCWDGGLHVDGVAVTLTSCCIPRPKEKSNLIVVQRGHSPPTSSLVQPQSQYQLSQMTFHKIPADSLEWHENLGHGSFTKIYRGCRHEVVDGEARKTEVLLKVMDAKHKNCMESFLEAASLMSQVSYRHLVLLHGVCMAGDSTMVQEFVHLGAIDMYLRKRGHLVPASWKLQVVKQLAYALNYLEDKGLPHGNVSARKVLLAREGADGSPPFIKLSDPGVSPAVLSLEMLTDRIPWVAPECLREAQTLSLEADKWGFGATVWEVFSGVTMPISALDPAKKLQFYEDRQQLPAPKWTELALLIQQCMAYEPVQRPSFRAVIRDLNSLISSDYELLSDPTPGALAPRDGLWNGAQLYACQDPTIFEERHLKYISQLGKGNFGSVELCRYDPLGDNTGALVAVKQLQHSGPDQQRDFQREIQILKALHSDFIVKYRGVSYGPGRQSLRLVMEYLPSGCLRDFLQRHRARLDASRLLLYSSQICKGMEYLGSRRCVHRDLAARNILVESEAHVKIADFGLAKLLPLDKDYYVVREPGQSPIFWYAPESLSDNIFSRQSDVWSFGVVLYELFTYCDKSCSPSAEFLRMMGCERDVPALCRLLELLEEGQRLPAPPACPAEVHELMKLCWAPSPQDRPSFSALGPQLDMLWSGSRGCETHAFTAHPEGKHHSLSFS

[5] = molecular target: T2, Tyrosine-protein kinase JAK3 (Homo sapiens); conditions: at 10 µM
[6] = molecular target: Mitogen-activated protein kinase 8 (Homo sapiens) (UniProt P45983); conditions: at 1 µM
[7] = molecular target: Mitogen-activated protein kinase 8 (Homo sapiens) (UniProt P45983); conditions: at 10 µM
[8] = molecular target: Mitogen-activated protein kinase 9 (Homo sapiens) (UniProt P45984); conditions: at 1 µM
[9] = molecular target: Mitogen-activated protein kinase 9 (Homo sapiens) (UniProt P45984); conditions: at 10 µM
[10] = molecular target: Mitogen-activated protein kinase 10 (Homo sapiens) (UniProt P53779); conditions: at 1 µM
[11] = molecular target: Mitogen-activated protein kinase 10 (Homo sapiens) (UniProt P53779); conditions: at 10 µM
[12] = molecular target: Vascular endothelial growth factor receptor 2 (Homo sapiens) (UniProt P35968); conditions: at 1 µM
[13] = molecular target: Vascular endothelial growth factor receptor 2 (Homo sapiens) (UniProt P35968); conditions: at 10 µM
[14] = molecular target: LIM domain kinase 1 (Homo sapiens) (UniProt P53667); conditions: at 1 µM
[15] = molecular target: LIM domain kinase 1 (Homo sapiens) (UniProt P53667); conditions: at 10 µM
[16] = molecular target: T3, Serine/threonine-protein kinase STK11 (Homo sapiens) (UniProt Q15831); conditions: at 1 µM
T3 sequence (whole entry): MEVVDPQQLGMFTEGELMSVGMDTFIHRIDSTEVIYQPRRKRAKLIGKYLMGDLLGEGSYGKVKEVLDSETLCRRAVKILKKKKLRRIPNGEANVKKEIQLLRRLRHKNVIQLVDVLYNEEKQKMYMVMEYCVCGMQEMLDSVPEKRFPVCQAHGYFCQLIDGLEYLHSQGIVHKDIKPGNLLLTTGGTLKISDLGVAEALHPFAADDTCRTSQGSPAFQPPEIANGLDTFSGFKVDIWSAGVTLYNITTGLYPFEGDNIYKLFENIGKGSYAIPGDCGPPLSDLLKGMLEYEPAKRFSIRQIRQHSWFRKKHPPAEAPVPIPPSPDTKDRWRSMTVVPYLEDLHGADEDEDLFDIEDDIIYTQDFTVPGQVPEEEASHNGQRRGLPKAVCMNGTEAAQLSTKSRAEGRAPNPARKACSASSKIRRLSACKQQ

[17] = molecular target: T3, Serine/threonine-protein kinase STK11 (Homo sapiens); conditions: at 10 µM
[18] = molecular target: Serine/threonine-protein kinase 10 (Homo sapiens) (UniProt O94804); conditions: at 1 µM
[19] = molecular target: Serine/threonine-protein kinase 10 (Homo sapiens) (UniProt O94804); conditions: at 10 µM
[20] = molecular target: Tyrosine-protein kinase Lck (Homo sapiens) (UniProt P06239); conditions: at 1 µM
Tyrosine-protein kinase Lck (Homo sapiens), sequence (P06239 2-509 limits assumed): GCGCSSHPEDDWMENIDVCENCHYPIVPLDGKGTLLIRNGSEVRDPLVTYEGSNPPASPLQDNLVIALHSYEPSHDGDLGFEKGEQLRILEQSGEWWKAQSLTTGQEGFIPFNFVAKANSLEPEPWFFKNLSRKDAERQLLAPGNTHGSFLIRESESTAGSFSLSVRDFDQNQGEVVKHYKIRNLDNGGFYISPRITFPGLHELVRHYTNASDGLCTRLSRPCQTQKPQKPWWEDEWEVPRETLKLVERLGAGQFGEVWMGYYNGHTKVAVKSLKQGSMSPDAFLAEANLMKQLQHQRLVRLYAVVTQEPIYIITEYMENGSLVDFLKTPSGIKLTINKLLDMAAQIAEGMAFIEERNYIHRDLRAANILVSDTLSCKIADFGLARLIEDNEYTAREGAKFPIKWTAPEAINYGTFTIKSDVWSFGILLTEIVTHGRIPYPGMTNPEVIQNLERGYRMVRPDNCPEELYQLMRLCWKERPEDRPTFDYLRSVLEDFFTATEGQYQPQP

Mitogen-activated protein kinase 9 (Homo sapiens), sequence (P45984 whole entry, looked up): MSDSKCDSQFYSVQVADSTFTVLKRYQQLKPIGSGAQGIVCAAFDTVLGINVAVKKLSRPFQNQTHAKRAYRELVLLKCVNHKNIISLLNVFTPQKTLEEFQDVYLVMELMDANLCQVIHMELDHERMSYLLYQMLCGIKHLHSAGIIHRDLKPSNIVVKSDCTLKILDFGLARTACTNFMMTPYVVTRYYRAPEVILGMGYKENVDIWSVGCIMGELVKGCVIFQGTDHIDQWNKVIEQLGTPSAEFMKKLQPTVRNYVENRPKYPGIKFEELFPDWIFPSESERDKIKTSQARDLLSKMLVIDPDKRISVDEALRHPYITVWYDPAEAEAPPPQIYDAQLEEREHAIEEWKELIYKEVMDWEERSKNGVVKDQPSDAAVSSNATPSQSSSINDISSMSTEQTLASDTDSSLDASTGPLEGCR
Mitogen-activated protein kinase 8 (Homo sapiens), sequence (P45983 whole entry): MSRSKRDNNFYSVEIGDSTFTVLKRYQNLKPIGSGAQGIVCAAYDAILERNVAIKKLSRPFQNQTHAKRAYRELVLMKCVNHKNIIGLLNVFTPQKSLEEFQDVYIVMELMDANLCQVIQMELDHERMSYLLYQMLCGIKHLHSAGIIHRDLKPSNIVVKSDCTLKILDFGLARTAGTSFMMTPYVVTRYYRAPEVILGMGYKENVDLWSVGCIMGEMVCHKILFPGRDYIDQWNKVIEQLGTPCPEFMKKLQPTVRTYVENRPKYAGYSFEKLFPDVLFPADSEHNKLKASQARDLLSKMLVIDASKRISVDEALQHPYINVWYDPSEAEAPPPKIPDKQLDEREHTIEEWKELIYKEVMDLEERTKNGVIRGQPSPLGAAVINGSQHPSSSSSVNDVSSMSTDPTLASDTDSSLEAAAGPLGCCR
Tyrosine-protein kinase JAK2 (Homo sapiens), sequence (O60674 whole entry): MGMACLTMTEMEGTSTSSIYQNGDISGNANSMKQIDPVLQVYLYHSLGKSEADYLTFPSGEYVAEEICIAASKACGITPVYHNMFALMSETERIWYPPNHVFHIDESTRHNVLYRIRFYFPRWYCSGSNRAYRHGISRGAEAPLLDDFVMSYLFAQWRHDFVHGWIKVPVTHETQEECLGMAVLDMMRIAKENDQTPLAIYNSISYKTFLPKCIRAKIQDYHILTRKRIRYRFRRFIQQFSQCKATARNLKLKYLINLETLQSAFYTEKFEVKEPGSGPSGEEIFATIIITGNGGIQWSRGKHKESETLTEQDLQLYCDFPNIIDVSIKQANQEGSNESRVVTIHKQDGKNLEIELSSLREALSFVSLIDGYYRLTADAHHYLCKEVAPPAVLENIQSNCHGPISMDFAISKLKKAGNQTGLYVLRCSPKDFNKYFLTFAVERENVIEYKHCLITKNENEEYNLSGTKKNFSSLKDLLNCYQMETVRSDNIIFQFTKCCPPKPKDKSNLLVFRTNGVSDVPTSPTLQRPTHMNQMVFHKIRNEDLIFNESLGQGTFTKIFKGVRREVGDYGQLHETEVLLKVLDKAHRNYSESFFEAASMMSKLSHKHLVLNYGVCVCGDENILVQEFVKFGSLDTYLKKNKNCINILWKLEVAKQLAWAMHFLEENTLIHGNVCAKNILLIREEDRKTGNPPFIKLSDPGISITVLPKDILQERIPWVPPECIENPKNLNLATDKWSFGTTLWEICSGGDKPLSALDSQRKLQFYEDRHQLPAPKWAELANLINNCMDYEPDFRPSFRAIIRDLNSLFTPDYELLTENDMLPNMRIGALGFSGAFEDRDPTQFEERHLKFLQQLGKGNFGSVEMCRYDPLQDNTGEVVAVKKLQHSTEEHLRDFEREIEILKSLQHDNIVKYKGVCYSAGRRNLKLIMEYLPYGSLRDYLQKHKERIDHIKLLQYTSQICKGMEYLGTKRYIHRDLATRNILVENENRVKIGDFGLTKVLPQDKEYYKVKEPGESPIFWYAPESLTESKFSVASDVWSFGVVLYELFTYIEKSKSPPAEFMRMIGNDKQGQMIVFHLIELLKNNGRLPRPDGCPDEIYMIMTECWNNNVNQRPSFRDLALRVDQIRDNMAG
LIM domain kinase 1 (Homo sapiens), sequence (P53667 whole entry, looked up, the tested form may be a part): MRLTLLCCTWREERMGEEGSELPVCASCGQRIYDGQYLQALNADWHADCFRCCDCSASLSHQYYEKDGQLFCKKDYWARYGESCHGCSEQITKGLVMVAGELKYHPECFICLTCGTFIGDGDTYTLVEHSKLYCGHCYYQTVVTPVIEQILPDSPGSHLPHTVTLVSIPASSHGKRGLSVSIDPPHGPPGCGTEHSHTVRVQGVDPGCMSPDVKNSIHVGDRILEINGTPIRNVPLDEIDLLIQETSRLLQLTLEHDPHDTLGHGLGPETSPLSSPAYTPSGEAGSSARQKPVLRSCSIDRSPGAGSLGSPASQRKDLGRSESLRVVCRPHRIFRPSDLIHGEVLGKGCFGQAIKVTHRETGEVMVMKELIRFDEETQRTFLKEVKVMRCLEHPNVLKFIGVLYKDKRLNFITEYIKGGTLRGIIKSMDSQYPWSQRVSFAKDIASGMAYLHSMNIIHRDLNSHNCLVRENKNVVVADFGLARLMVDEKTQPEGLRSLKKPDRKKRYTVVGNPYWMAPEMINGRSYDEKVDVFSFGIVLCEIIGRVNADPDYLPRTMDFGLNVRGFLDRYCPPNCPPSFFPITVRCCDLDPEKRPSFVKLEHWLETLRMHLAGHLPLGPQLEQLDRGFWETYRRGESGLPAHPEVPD
Mitogen-activated protein kinase 10 (Homo sapiens), sequence (P53779 whole entry): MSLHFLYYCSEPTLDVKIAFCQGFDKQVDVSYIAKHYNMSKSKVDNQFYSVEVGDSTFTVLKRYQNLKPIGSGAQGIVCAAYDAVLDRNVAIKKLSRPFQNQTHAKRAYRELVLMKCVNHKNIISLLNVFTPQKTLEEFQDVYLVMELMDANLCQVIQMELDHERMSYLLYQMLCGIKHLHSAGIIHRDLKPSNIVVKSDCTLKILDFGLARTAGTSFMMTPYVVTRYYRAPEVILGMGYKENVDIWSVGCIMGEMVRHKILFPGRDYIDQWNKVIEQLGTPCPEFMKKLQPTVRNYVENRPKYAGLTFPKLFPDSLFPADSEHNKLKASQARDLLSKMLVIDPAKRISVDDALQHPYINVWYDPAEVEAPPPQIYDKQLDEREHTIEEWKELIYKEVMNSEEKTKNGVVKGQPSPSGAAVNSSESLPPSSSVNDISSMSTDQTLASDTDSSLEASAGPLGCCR
Serine/threonine-protein kinase 10 (Homo sapiens), sequence (O94804 whole entry, looked up): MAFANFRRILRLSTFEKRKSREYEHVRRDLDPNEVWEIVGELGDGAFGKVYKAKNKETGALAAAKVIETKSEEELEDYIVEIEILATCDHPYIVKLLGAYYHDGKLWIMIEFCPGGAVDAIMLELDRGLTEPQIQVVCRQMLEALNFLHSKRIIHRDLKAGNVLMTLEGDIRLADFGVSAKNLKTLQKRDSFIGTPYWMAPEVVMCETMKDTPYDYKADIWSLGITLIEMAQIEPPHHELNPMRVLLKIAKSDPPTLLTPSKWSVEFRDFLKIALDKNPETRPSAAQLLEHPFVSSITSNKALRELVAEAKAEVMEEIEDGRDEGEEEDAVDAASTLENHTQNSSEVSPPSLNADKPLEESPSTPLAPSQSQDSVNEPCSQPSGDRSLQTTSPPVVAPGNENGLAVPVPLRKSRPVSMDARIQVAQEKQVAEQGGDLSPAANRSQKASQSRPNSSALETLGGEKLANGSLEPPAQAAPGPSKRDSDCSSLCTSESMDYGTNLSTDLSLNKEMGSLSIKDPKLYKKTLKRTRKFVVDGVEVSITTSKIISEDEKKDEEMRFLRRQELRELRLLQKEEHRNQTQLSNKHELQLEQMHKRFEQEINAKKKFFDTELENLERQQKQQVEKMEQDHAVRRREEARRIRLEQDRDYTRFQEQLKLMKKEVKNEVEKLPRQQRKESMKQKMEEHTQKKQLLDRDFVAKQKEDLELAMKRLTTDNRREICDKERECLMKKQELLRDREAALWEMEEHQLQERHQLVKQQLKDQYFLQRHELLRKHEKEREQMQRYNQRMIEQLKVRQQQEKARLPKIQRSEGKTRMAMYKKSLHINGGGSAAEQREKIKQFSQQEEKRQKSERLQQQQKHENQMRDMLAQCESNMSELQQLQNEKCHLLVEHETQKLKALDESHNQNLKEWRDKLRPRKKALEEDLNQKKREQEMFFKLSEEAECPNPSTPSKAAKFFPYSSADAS

SMILES	residual activity [1] [%]	residual activity [2] [%]	residual activity [3] [%]	residual activity [4] [%]	residual activity [5] [%]	residual activity [6] [%]	residual activity [7] [%]	residual activity [8] [%]	residual activity [9] [%]	residual activity [10] [%]	residual activity [11] [%]	residual activity [12] [%]	residual activity [13] [%]	residual activity [14] [%]	residual activity [15] [%]	residual activity [16] [%]	residual activity [17] [%]	residual activity [18] [%]	residual activity [19] [%]	residual activity [20] [%]
O=[N+]([O-])c1ccc(-c2nc(-c3ccc(F)cc3)c(-c3ccncc3)[nH]2)cc1	98	99	101	118	108	102	98	68	59	8	21	85	93	96	90	98	99	114	108	71
NC(=O)c1ccc2[nH]c(-c3ccc(Oc4ccc(Cl)cc4)cc3)nc2c1	86	97	115	105	117	97	91	88	93	98	98	84	43	93	55	103	94	83	58	83
Cn1nc2c3c(cccc31)C(=O)c1ccccc1-2	92	93	76	101	70	85	83	81	83	52	9	84	45	86	80	102	84	73	68	–
Cc1nc(-c2ccccc2)c(-c2ccncc2)o1	101	113	115	97	114	107	94	88	57	63	19	95	78	106	86	111	100	119	105	92
CC(=O)O/N=C1\C(=C2\C(=O)Nc3cc(Br)ccc32)Nc2ccccc21	39	103	71	75	26	98	94	91	94	77	61	67	5	83	50	98	92	53	46	16
O=C1NC(=O)/C(=C\c2ccc3nccnc3c2)S1	91	108	94	86	67	104	87	108	96	89	104	87	63	91	81	90	78	71	35	108
COc1cccc(-c2cc(=O)c3ccccc3o2)c1N	108	111	107	113	108	106	101	102	100	84	95	101	102	93	93	103	100	114	105	85
Nc1ccc2ncnc(NCCc3ccc(Oc4ccccc4)cc3)c2c1	94	107	149	97	124	88	101	93	105	97	80	79	53	106	80	105	94	92	75	76
COc1cc2ncnc(N3CCN(C(=O)Nc4ccc(Oc5ccccc5)cc4)CC3)c2cc1OC	73	101	118	97	124	93	75	108	97	85	89	80	38	54	14	99	89	90	85	98
CN(C)CCCn1cc(C2=C(c3c[nH]c4ccccc34)C(=O)NC2=O)c2ccccc21	–	121	90	–	–	111	–	–	–	117	101	61	14	117	73	105	102	33	15	109
c1ccc(-c2n[nH]cc2-c2ccnc3ccccc23)nc1	104	94	109	–	–	–	–	109	99	79	52	57	23	90	74	96	94	90	93	123
O=C1Nc2ccc(Br)cc2/C1=C\c1cc2c([nH]1)CCCC2	–	105	99	108	101	114	114	101	–	–	–	12	4	–	–	97	99	74	76	–
COc1cc2ncnc(Nc3ccc(NC(=O)c4ccccc4)cc3)c2cc1OC	99	–	–	102	–	–	–	109	108	–	76	95	35	110	56	108	109	71	33	70
CCN(CC)C(=O)c1ccc(Nc2nc(OCC3CCCCC3)c3nc[nH]c3n2)cc1	2	3	-1	7	1	44	-11	44	0	5	-4	33	3	39	10	–	–	45	13	10
COc1ccc(C(=O)Nc2sc3c(c2C(N)=O)CCCC3)cc1OC	96	80	101	99	100	106	68	99	94	66	69	71	75	102	86	104	105	100	87	100
